Assay results taken from the supplement of paper PMC13380429.

Test system: Vero E6 infected with SARS-CoV-2
Experiment: inhibition of SARS-CoV-2 cytopathic effect; higher = more antiviral protection, active = above 15
Settings: 48 h

Measured: inhibition of SARS-CoV-2 cytopathic effect

C=CCN1CCCC1CNC(=O)c1cc2nn[nH]c2cc1OC (stereo not given) [alizapride]
inactive: 1 nM 0.31% | 8.33 nM 1.78% | 100 nM -1.64% | 833.33 nM -1.24% | 10000 nM -0.58%

CC(C)n1nccc1-c1ncccc1COc1cccc(O)c1C=O [voxelotor]
inactive: 1 nM -1.1% | 8.33 nM -1.17% | 100 nM -0.23% | 833.33 nM 0.27% | 10000 nM 6.93%

CC(=O)NCCCS(=O)(=O)O [acamprosate]
inactive: 1 nM -2.95% | 8.33 nM 1.47% | 100 nM -2.01% | 833.33 nM -3.15% | 10000 nM -1.78%
